Screening data (PubChem)
PHOSPHO1 inh – PubChem AID 1565; 290,000 compounds, 1.1% hits; inhibition, % at 13.3 µM; recombinant PHOSPHO1, absorbance phosphatase assay; Phosphoethanolamine/phosphocholine phosphatase (Homo sapiens), Q8TCT1; in the data active = inhibition above about 60%
Target sequence (Q8TCT1 whole entry, looked up): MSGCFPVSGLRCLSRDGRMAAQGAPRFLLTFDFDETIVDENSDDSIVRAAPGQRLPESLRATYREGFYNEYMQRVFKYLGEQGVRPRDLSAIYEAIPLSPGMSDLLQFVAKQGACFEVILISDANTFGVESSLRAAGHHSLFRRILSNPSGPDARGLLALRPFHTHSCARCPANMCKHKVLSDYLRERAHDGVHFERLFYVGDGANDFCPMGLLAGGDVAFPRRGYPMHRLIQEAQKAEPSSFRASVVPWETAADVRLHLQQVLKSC
PfGluPho inh – PfG6PD enzyme inhibitors, primary screen, biochemical, fluorescence intensity, uHTS; glucose-6-phosphate dehydrogenase-6-phosphogluconolactonase (Plasmodium falciparum 3D7); PfGluPho enzyme, NADPH resazurin-diaphorase fluorescence; inhibition, % at 20 µM; 350,000 compounds, 0.78% hits;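 active = inhibition reaching at least a set limit at 20 µM in the primary screen, cut at about 59% in these data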
ALR inh – inhibitors of human ALR sulfhydryl oxidase, primary screen, biochemical, H2O2 detection, HRP-luminol luminescence, single point | FAD-linked sulfhydryl oxidase ALR (Homo sapiens), P55789 | purified ALR, DTT oxidation | inhibition, % (no concentration beside the values) | 290,000 compounds, 3.8% hits;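 active = mean replicate inhibition above about 79%, with every replicate also reaching it, limit read from the data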
Target sequence (P55789 whole entry, looked up): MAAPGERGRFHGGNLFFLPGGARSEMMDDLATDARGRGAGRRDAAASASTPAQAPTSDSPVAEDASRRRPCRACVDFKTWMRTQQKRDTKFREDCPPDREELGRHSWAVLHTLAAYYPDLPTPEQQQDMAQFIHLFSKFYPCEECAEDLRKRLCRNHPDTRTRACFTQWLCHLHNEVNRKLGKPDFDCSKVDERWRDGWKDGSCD
M18AAP inhibitor – PfM18AAP inhibitors, malaria aminopeptidase, primary screen, biochemical, QFRET, recombinant enzyme. H-Glu-NHMec fluorogenic cleavage. inhibition, % at 7.35 µM. 290,000 compounds, 1.2% hits. M18 aspartyl aminopeptidase (Plasmodium falciparum 3D7);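 active = inhibition above the campaign mean inhibition over all tested compounds plus 3 SD, cut at about 28% in these data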
H9c2 protect – cardioprotection against H2O2-induced cell death, primary screen, uHTS, H9c2 cells, ATPLite luminescence; 360,000 compounds, 0.63% hits; H9c2 cardiomyocytes, H2O2 injury protection, 2 h; protection from H2O2 cell death, % at 20 µM;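 active = compounds giving at least 50% protection of heart cells from peroxide-induced death in the single-dose screen, raw or plate-pattern-corrected value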
PfG6PD confirm – PfG6PD inhibitors, hit retest, confirmation, biochemical, fluorescence intensity, single concentration; shares compounds with PfGluPho inh; recombinant PfGluPho, NADPH-diaphorase-resazurin fluorescence; inhibition, % at 20 µM; 2,400 compounds, 34% hits; AID 504753, 2011;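 active = inhibition of at least 50% at 20 µM in any single replicate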
Diaph ctr 10uM – diaphorase inhibitors and chemical oxidizers, confirmation, counter-screen for P. falciparum G6PD inhibitor project, biochemical, fluorescence intensity, 10 µM NADPH | shares compounds with PfGluPho inh | diaphorase-coupled resazurin reduction, NADPH 10 uM | inhibition, % at 20 µM | 820 compounds, 39% hits | AID 504862, 2011;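 active = average inhibition reaching 50% or more with the compound at 20 µM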;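 also: resorufin red fluorescence formed as diaphorase reduces resazurin using NADPH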
Diaphorase 30uM – diaphorase inhibitors and chemical oxidizers, confirmation, counter-screen for P. falciparum G6PD inhibitor project, biochemical, fluorescence intensity, 30 µM NADPH. Diaphorase/resazurin coupled assay, resorufin fluorescence. shares compounds with PfGluPho inh. AID 504863, 2011. inhibition, % at 20 µM. 820 compounds, 29% hits;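 active = inhibition averaging 50% or more, tested at 20 µM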
Numbers stand for hits. Sampled rows, rich in hits. Any-hit rate of the full collection: about 5.6%.

CCOC(=O)CNc1c(-c2ccc(OC)cc2)nc2ccc(Cl)cn12 was read as PHOSPHO1 inh inactive, PfGluPho inh 74, ALR inh inactive, M18AAP inhibitor inactive, H9c2 protect inactive and PfG6PD confirm inactive.
For O=C(CCCOc1ccc(Cl)cc1Cl)N/N=C/c1ccc(Cl)cc1 the results were PHOSPHO1 inh inactive, PfGluPho inh 61.9, M18AAP inhibitor inactive, H9c2 protect inactive and PfG6PD confirm inactive.
`COC(=O)c1c(NC(=O)c2ccc([N+](=O)[O-])o2)sc2c1CCN(C(C)C)C2` gave PHOSPHO1 inh inactive, PfGluPho inh 68, ALR inh inactive, M18AAP inhibitor inactive, H9c2 protect inactive and PfG6PD confirm inactive.
For O=Cc1c[nH]c2cccc(OCc3ccccc3)c12 the results were PfGluPho inh inactive and H9c2 protect inactive.
COc1cccc(CNC(=O)c2ccc(NC(=O)C3=CSCCO3)cc2)c1 was read as PHOSPHO1 inh inactive, PfGluPho inh inactive, ALR inh inactive, M18AAP inhibitor inactive and H9c2 protect inactive.
For Cc1cc(O)c(C(C)C)cc1N=Cc1ccccc1[N+](=O)[O-] the results were PfGluPho inh 100.9, H9c2 protect inactive, PfG6PD confirm 65.1, Diaph ctr 10uM inactive and Diaphorase 30uM inactive.
Screening C/C(=N\NC(=O)CCCNc1ccccc1)c1ccncc1 returned PHOSPHO1 inh inactive, PfGluPho inh inactive, ALR inh inactive, M18AAP inhibitor inactive and H9c2 protect inactive.
For OC(COc1ccccc1)CN1CCCCCC1 (stereo not given) the results were PHOSPHO1 inh inactive, PfGluPho inh inactive, ALR inh inactive, M18AAP inhibitor inactive and H9c2 protect inactive.
For COc1ccc2[nH]c(C)c(CN3CCCCC3)c(=O)c2c1 the results were PHOSPHO1 inh inactive, PfGluPho inh inactive, ALR inh inactive and H9c2 protect inactive.
Screening Cc1ccc(Cc2c(-c3ccc(Cl)cc3)nc3cc(C)ccn23)cc1 returned PfGluPho inh 96, H9c2 protect inactive and PfG6PD confirm inactive.
Screening CN(C(=O)CNC(=O)c1ccc(Br)o1)C1CCCCC1 returned PfGluPho inh inactive, ALR inh inactive, M18AAP inhibitor inactive and H9c2 protect inactive.
`Cc1noc(C)c1C(=O)N1CCC1(C)C(=O)NS(=O)(=O)c1ccccc1C(F)(F)F` (stereo not given) gave H9c2 protect inactive.
`O=C1CCCCN1CCC(=O)N1CCCC(Nc2ccc(F)c(F)c2)C1` (stereo not given) gave PHOSPHO1 inh inactive, PfGluPho inh inactive, ALR inh inactive, M18AAP inhibitor inactive and H9c2 protect inactive.
Screening Cc1cc(C)nc(SCc2nc3ccccc3n2C)n1 returned PHOSPHO1 inh inactive, PfGluPho inh inactive, ALR inh inactive, M18AAP inhibitor inactive and H9c2 protect inactive.
CN(C)c1cccc(C(=O)Nc2cccc(F)c2)c1 was read as PHOSPHO1 inh inactive, PfGluPho inh 68, ALR inh 98, M18AAP inhibitor inactive, H9c2 protect inactive and PfG6PD confirm inactive.
For O=C(CSc1ccc(Cl)cc1)N/N=C/c1ccc([N+](=O)[O-])o1 the results were PHOSPHO1 inh inactive, PfGluPho inh 110, M18AAP inhibitor inactive, H9c2 protect inactive, PfG6PD confirm 82, Diaph ctr 10uM 81 and Diaphorase 30uM 66.
O=C1CCCN1CCCNC(=S)Nc1ccccc1 was read as PHOSPHO1 inh inactive, PfGluPho inh inactive, ALR inh inactive, M18AAP inhibitor inactive and H9c2 protect inactive.
CCCn1c(N)c(C(=O)CN2CCN(S(=O)(=O)c3cccc(Cl)c3)CC2)c(=O)[nH]c1=O was read as PfGluPho inh inactive, ALR inh inactive and H9c2 protect inactive.
Cc1ccc(/C=N/NC(=O)COc2ccc(Cl)c(C)c2)o1 was read as PHOSPHO1 inh inactive, PfGluPho inh inactive, M18AAP inhibitor inactive and H9c2 protect inactive.
For O=S(=O)(NCc1csc(-c2ccccc2)n1)c1ccc(Cl)s1 the results were PHOSPHO1 inh inactive, PfGluPho inh 99.3, ALR inh inactive, M18AAP inhibitor inactive, H9c2 protect inactive, PfG6PD confirm 47.6, Diaph ctr 10uM inactive and Diaphorase 30uM inactive.
For COc1ccc(C(=O)Nc2ccc3ccccc3c2)c(OC)c1 the results were PHOSPHO1 inh inactive, PfGluPho inh 73.7, ALR inh inactive, M18AAP inhibitor inactive, H9c2 protect inactive and PfG6PD confirm inactive.
Screening COc1cc(N(C)C)ccc1C=c1c2ccccc2n2c1cc(-c1ccccc1)[n+]2C returned PfGluPho inh 83, H9c2 protect inactive, PfG6PD confirm 76, Diaph ctr 10uM inactive and Diaphorase 30uM inactive.
For N#CC1=C2SCN(Cc3ccco3)CN2C(=O)CC1c1ccccc1F (stereo not given) the results were PHOSPHO1 inh 83, PfGluPho inh 67, ALR inh inactive, M18AAP inhibitor inactive, H9c2 protect inactive and PfG6PD confirm inactive.
For Cc1ccc(/C=C/C(=O)N2CCc3ccccc32)o1 the results were PHOSPHO1 inh inactive, PfGluPho inh 85, ALR inh inactive, M18AAP inhibitor inactive, H9c2 protect inactive and PfG6PD confirm inactive.
`CCCCOc1ccc(Cc2n[nH]c(=S)n2N)cc1` gave PHOSPHO1 inh 79, PfGluPho inh 61, ALR inh inactive, M18AAP inhibitor inactive, H9c2 protect inactive, PfG6PD confirm 50, Diaph ctr 10uM inactive and Diaphorase 30uM inactive.
CCN(CC(=O)Nc1ccc(NC(C)=O)cc1)C(=O)C1(c2ccccc2)CC1 was read as PfGluPho inh inactive, ALR inh inactive and H9c2 protect inactive.
Screening CC1NC(=O)c2cc3ccccc3cc2-n2c1nc1ccc(F)cc1c2=O (stereo not given) returned PfGluPho inh inactive and H9c2 protect inactive.
`CN(C)/C=C1/N=C(c2ccccc2)OC1=O` gave PHOSPHO1 inh inactive, PfGluPho inh inactive, ALR inh inactive, M18AAP inhibitor inactive and H9c2 protect inactive.
CCCCNC1=CC(=O)C(NCCCC)=CC1=O was read as PfGluPho inh 62, H9c2 protect inactive and PfG6PD confirm inactive.
COc1cccc(/C=N/NC(=O)CSc2cccc3cccnc23)c1 was read as PHOSPHO1 inh inactive, PfGluPho inh 69, ALR inh inactive, M18AAP inhibitor inactive, H9c2 protect inactive, PfG6PD confirm 54, Diaph ctr 10uM 64 and Diaphorase 30uM inactive.
`CCN(Cc1cc(OC)c(OC)c(OC)c1)C(=S)Nc1cccc(SC)c1` gave PHOSPHO1 inh inactive, PfGluPho inh inactive, ALR inh inactive, M18AAP inhibitor inactive and H9c2 protect inactive.
For COc1ccc(CN(Cc2cccn2C)S(=O)(=O)c2ccc(C)cc2)cc1 the results were PHOSPHO1 inh inactive, PfGluPho inh 66, M18AAP inhibitor inactive, H9c2 protect inactive and PfG6PD confirm inactive.
Screening CN(Cc1ccc2ccccc2c1)C(=O)c1ccc(C(F)(F)F)cc1 returned PHOSPHO1 inh inactive, PfGluPho inh inactive, ALR inh inactive, M18AAP inhibitor inactive and H9c2 protect inactive.
